Data taken from PubChem BioAssay (NCI).
The panel holds about 79,000 compounds, 15% with a hit somewhere; the sample as a whole holds those more often. Calls of active or inactive are those of the source. Cut-off read from the data, not from the text of the source: active = growth inhibition above about 70%; inactive = the rest.

Experiments:
[1] = NCI Yeast Anticancer Drug Screen. Data for the rad52 strain (AID 147);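 note: 0% = growth of vehicle-treated control cultures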; conditions: S. cerevisiae rad52 mutant growth inhibition, active compounds read high
In short: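 Yeast strain carrying a DNA damage repair alteration was exposed to test compounds. Growth inhibition was measured relative to vehicle-treated controls.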

[2] = NCI Yeast Anticancer Drug Screen. Data for the wt1 strain (AID 149);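 note: 0% = growth of vehicle-treated wt1 cultures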; conditions: S. cerevisiae wt1 strain (SPY 50644) growth inhibition, active compounds read high
In short: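 Growth inhibition read against vehicle controls after compound exposure of the wt1 yeast strain.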

[3] = NCI Yeast Anticancer Drug Screen. Data for the rad50EPP+ strain (AID 151);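 note: 0% = growth of vehicle-treated control cultures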; conditions: S. cerevisiae rad50 mutant strain, active compounds read high
In short: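 Yeast strain carrying rad50 alteration (rad50EPP+) exposed to compounds; growth inhibition measured relative to vehicle-treated controls.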

[4] = NCI Yeast Anticancer Drug Screen. Data for the mgt1 strain (AID 153); conditions: S. cerevisiae mgt1 mutant growth inhibition, active compounds read high
In short: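 Yeast mgt1 strain (DNA repair/cell-cycle alteration panel) exposed to compounds; growth inhibition measured relative to vehicle-treated controls.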

[5] = NCI Yeast Anticancer Drug Screen. Data for the rad50 strain (AID 155);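 note: 0% = growth of vehicle-only cultures of the same strain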; conditions: S. cerevisiae rad50 strain growth inhibition, active compounds read high
In short: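 Readout: growth inhibition relative to vehicle-treated cultures. Compound exposure was carried out in a genetically defined yeast strain deficient in DNA damage repair.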

[6] = NCI Yeast Anticancer Drug Screen. Data for the mec2-1 strain (AID 157); conditions: S. cerevisiae mec2-1 strain, active compounds read high
In short: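 mec2-1 yeast strain, carrying an alteration in DNA damage repair or cell cycle control, was exposed to compounds; growth inhibition was measured relative to vehicle-treated controls.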

[7] = NCI Yeast Anticancer Drug Screen. Data for the rad14 strain (AID 159);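 note: 0% = growth of vehicle-treated control cultures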; conditions: S. cerevisiae rad14 strain growth inhibition, active compounds read high
In short: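 Growth inhibition vs vehicle controls; genetically altered yeast strain (DNA damage repair defect) treated with test compounds.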

[8] = NCI Yeast Anticancer Drug Screen. Data for the sgs1 mgt1 strain (AID 161);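 note: 0% = growth of cultures given vehicle only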; conditions: S. cerevisiae sgs1 mgt1 strain, active compounds read high
In short: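 Growth of a repair-deficient yeast mutant was monitored after compound treatment and expressed as inhibition relative to vehicle-treated cultures.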

[9] = NCI Yeast Anticancer Drug Screen. Data for the cln2 rad14 strain (AID 165);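 note: 0% = growth equal to vehicle treated cultures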; conditions: S. cerevisiae cln2 rad14 strain, active compounds read high
In short: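 Yeast carrying cln2 and rad14 alterations (cell cycle control and DNA damage repair) were exposed to compounds. Growth inhibition was measured against vehicle-treated controls.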

[10] = NCI Yeast Anticancer Drug Screen. Data for the bub3 strain (AID 167); conditions: S. cerevisiae bub3 mutant strain, active compounds read high
In short: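 Readout: yeast growth inhibition, expressed relative to vehicle-only wells. The test organism is a mutant strain from a panel with lesions in DNA repair or checkpoint genes.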

[11] = NCI Yeast Anticancer Drug Screen. Data for the wt2 strain (AID 169);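 note: 0% = growth of vehicle-treated yeast cultures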; conditions: S. cerevisiae wt2 strain growth inhibition, active compounds read high
In short: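 Yeast cells were exposed to test compounds, and growth inhibition was measured relative to vehicle-treated controls.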

[12] = NCI Yeast Anticancer Drug Screen. Data for the mlh1 strain (AID 171);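 note: 0% = growth of vehicle-treated control cultures of the same strain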; conditions: S. cerevisiae mlh1 strain growth inhibition, active compounds read high
In short: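 Yeast carrying a defined genetic alteration in DNA damage repair or cell cycle control were exposed to test compounds. Growth inhibition was measured relative to vehicle-treated controls.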

[13] = NCI Yeast Anticancer Drug Screen. Data for the sgs1 strain (AID 173);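 note: 0% = growth of vehicle-only control cultures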; conditions: S. cerevisiae sgs1 mutant, active compounds read high
In short: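 Yeast mutant strains carrying defined defects in DNA damage repair or cell cycle control were exposed to test compounds. Growth inhibition was scored against vehicle-treated controls.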

[14] = NCI Yeast Anticancer Drug Screen. Data for the mlh1 rad18 strain (AID 175); conditions: S. cerevisiae mlh1 rad18 strain growth inhibition, active compounds read high
In short: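 Growth inhibition of the yeast strain was measured after compound exposure and expressed relative to vehicle-treated controls. The strain carries defined defects in DNA damage repair.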

[15] = NCI Yeast Anticancer Drug Screen. Data for the rad18 strain (AID 177); conditions: S. cerevisiae rad18 mutant growth inhibition, active compounds read high
In short: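 Yeast carrying a defined DNA damage repair alteration were exposed to compounds. Growth inhibition was expressed relative to vehicle-treated controls.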

[16] = NCI Yeast Anticancer Drug Screen. Data for the CLN2oe strain (AID 163);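 note: 0% = growth of vehicle-only control cultures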; conditions: S. cerevisiae CLN2oe strain, active compounds read high
In short: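 Yeast cells carrying a defined cell-cycle control alteration were exposed to test compounds. Growth inhibition was scored against vehicle-treated control cultures.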

[17] = at 5.0 µM (retest, dose inferred, filed as 0.5)
[18] = at 50.0 µM (retest, dose inferred, filed as 5.0)

Measured: growth inhibition

COc1cc(CC2CC(c3ccc4c(c3)OCO4)OC2=O)cc(OC)c1OC (stereo not drawn)
inactive: [1]; at 1.2 µM -1% | [1]; at 3.7 µM -1% | [1]; at 11.0 µM 1% | [1]; at 33.0 µM 3% | [1]; at 100.0 µM 7% | [2]; at 1.2 µM -2% | [2]; at 3.7 µM -3% | [2]; at 11.0 µM -4% | [2]; at 33.0 µM -3% | [2]; at 100.0 µM 0% | [3]; at 1.2 µM -2% | [3]; at 3.7 µM -1% | [3]; at 11.0 µM 0% | [3]; at 33.0 µM 3% | [3]; at 100.0 µM 8% | [4]; at 1.2 µM -1% | [4]; at 3.7 µM 1% | [4]; at 11.0 µM 1% | [4]; at 33.0 µM 1% | [4]; at 100.0 µM 6% | [5]; at 1.2 µM 0% | [5]; at 3.7 µM 1% | [5]; [17] -6% | [5]; at 11.0 µM 3% | [5]; at 33.0 µM 8% | [5]; [18] 12% | [5]; at 50.0 µM -10.2% | [5]; at 100.0 µM 13% | [6]; at 1.2 µM 0% | [6]; at 3.7 µM -2% | [6]; [17] 6% | [6]; at 11.0 µM 2% | [6]; at 33.0 µM 7% | [6]; [18] 11% | [6]; at 50.0 µM -13.4% | [6]; at 100.0 µM 16% | [7]; at 1.2 µM -2% | [7]; at 3.7 µM -3% | [7]; at 11.0 µM -1% | [7]; at 33.0 µM 4% | [7]; at 100.0 µM 12% | [8]; [17] 2% | [8]; [18] 6% | [8]; at 50.0 µM -2.9% | [9]; [17] -1% | [9]; [18] 7% | [9]; at 50.0 µM 1.35% | [10]; at 1.2 µM 15% | [10]; at 3.7 µM 28% | [10]; [17] 24% | [10]; at 11.0 µM 43% | [10]; at 33.0 µM 58% | [10]; [18] 54% | [10]; at 50.0 µM 38.5% | [11]; at 1.2 µM -2% | [11]; at 3.7 µM -4% | [11]; at 11.0 µM -3% | [11]; at 33.0 µM -5% | [11]; at 100.0 µM 0% | [12]; at 1.2 µM -4% | [12]; at 3.7 µM -3% | [12]; at 11.0 µM -1% | [12]; at 33.0 µM 3% | [12]; at 100.0 µM 11% | [13]; at 1.2 µM -2% | [13]; at 3.7 µM -2% | [13]; at 11.0 µM -2% | [13]; at 33.0 µM 0% | [13]; at 100.0 µM 9% | [14]; [17] -2% | [14]; [18] 8% | [14]; at 50.0 µM 18.2% | [15]; at 1.2 µM -4% | [15]; at 3.7 µM -3% | [15]; at 11.0 µM -1% | [15]; at 33.0 µM 0% | [15]; at 100.0 µM 10%
active: [10]; at 100.0 µM 82%

Cn1c(N)nc(-c2ccc(Cl)cc2)c1SSc1c(-c2ccc(Cl)cc2)nc(N)n1C
inactive: [1]; at 1.2 µM -5% | [1]; at 3.7 µM -2% | [1]; at 11.0 µM 33% | [2]; at 1.2 µM 2% | [2]; at 3.7 µM 4% | [2]; at 11.0 µM 16% | [2]; at 33.0 µM 44% | [3]; at 1.2 µM -6% | [3]; at 3.7 µM 9% | [3]; at 11.0 µM 53% | [4]; at 1.2 µM -2% | [4]; at 3.7 µM 0% | [4]; at 11.0 µM 13% | [5]; at 1.2 µM -9% | [5]; at 3.7 µM -17% | [5]; [17] -13% | [5]; at 11.0 µM 6% | [5]; [18] 15% | [6]; at 1.2 µM -1% | [6]; at 3.7 µM 3% | [6]; [17] -15% | [6]; at 11.0 µM 30% | [6]; [18] 13% | [7]; at 1.2 µM -1% | [7]; at 3.7 µM -1% | [7]; at 11.0 µM 10% | [7]; at 33.0 µM 53% | [8]; [17] -12% | [8]; [18] 6% | [16]; at 1.2 µM -8% | [16]; at 3.7 µM -2% | [16]; at 11.0 µM 5% | [16]; at 33.0 µM 63% | [10]; at 1.2 µM -4% | [10]; at 3.7 µM -2% | [10]; [17] -4% | [10]; at 11.0 µM 21% | [11]; at 1.2 µM -1% | [11]; at 3.7 µM 1% | [11]; at 11.0 µM 20% | [12]; at 1.2 µM 0% | [12]; at 3.7 µM 3% | [12]; at 11.0 µM 23% | [13]; at 1.2 µM 0% | [13]; at 3.7 µM 6% | [13]; at 11.0 µM 28% | [14]; [17] -5% | [14]; [18] 24% | [15]; at 1.2 µM -3% | [15]; at 3.7 µM -1% | [15]; at 11.0 µM 34%
active: [1]; at 33.0 µM 88% | [1]; at 100.0 µM 98% | [2]; at 100.0 µM 94% | [3]; at 33.0 µM 84% | [3]; at 100.0 µM 97% | [4]; at 33.0 µM 71% | [4]; at 100.0 µM 98% | [5]; at 33.0 µM 73% | [5]; at 50.0 µM 95.5% | [5]; at 100.0 µM 97% | [6]; at 33.0 µM 75% | [6]; at 50.0 µM 93.1% | [6]; at 100.0 µM 97% | [7]; at 100.0 µM 97% | [8]; at 50.0 µM 94.8% | [16]; at 100.0 µM 97% | [10]; at 33.0 µM 82% | [10]; [18] 93% | [10]; at 50.0 µM 94.9% | [10]; at 100.0 µM 97% | [11]; at 33.0 µM 71% | [11]; at 100.0 µM 99% | [12]; at 33.0 µM 82% | [12]; at 100.0 µM 98% | [13]; at 33.0 µM 85% | [13]; at 100.0 µM 98% | [14]; at 50.0 µM 97.8% | [15]; at 33.0 µM 88% | [15]; at 100.0 µM 94%
